Source: ChEMBL document CHEMBL3988442, “University of Dundee, Small-Polar-MMV Screening Library” (2021)
The campaign covered roughly 48,000 compounds. About 13,000 (27%) showed an effect of 50% or more. The list shows a part of the results.

What follows are compounds tested on Wolbachia pipientis (assay: Anti-Wolbachia Cell-Based Screen). Conditions: 5 µM.
Format: functional
Set-up: scale not given: in the data most compounds retested in dose-response had high values

Row | SMILES | Percent Effect [%]
1 | Cc1cc(C(=O)N2CCOC(c3ccc(Cl)c(Cl)c3)C2)[nH]n1 (stereo not given) | -12.35
2 | COCCN(Cc1coc(-c2cccc(Cl)c2)n1)C1CC1 | 9.963
3 | COc1cn(-c2ccccc2)nc1C(=O)NCCN1CCCC(C)C1 (stereo not given) | 85.45
4 | Cc1cc(CN2CCc3nc(C(C)C)nc(O)c3CC2)c(C)s1 | 120.7
5 | CC(C)(C)[S+]([O-])CCNC(=O)c1cccc2ncccc12 (stereo not given) | -2.962
6 | CC(C)(NC(=O)Cc1ccccc1F)C(=O)O | 90.43
7 | Cn1cc(CNC(=O)C2COCC(=O)N2Cc2ccccc2)cn1 (stereo not given) | -3.917
8 | COCC(=O)Nc1ccc(-c2noc([C@@H]3CCCN3C(C)C)n2)cn1 | 57.87
9 | CN(Cc1ccc(C#N)cc1)Cn1nccc1-c1cccnc1 | 11.16
10 | COc1cnc(CN2CCN(CC(C)C)C(=O)C2C)cc1O (stereo not given) | -7.655
11 | COc1ccc(CN2CCOC3(CCCN(C(C)=O)C3)C2)cc1.O=C(O)C(F)(F)F (stereo not given) | -1.413
12 | O=C(NCC1(O)CCc2ccccc2C1)c1cccs1 (stereo not given) | -6.747
13 | Cc1ccc(NCc2cnc3n2CCN(c2ncccn2)CC3)nn1 | 97.55
14 | COC(=O)NCC(=O)N1CCC(Oc2cccc(C)c2)CC1 | -5.707
15 | CCOCC(=O)N1CCC(c2nccn2Cc2cscn2)CC1 | -5.535
16 | COc1ccc(CCN2CCCC2Cn2nc(C)nc2C)cc1 (stereo not given) | -8.655
17 | CC(c1nc(C2CC2)no1)N1CCC(NS(=O)(=O)c2cccs2)CC1 (stereo not given) | 7.931
18 | CC(C)CCN1CC2(CCN(C(=O)C3(C)CC3)CC2)OC1=O | 1.386
19 | COCCN1C[C@H]2[C@@H](C1)N(C(=O)c1cccs1)CC[C@H]2OC | -4.854
20 | CC(NC(=O)NCCCO)c1ccc(-c2ccncc2)cc1 (stereo not given) | 6.546
21 | Cc1cc(C(=O)NCCSC2CCCC2)no1 | -0.7527
22 | COCCn1cc2c(n1)C(CNCc1ccc(F)cc1)OCC2.O=C(O)C(F)(F)F.O=C(O)C(F)(F)F (stereo not given) | 10.33
23 | CC(C)c1cc(C(=O)N2Cc3ccccc3CC2C(=O)O)nn1C (stereo not given) | 14.25
24 | CCn1c(CC2CCN(C(=O)C3CC(C(C)C)=NO3)CC2)nn(C)c1=O (stereo not given) | 5.338
25 | Cc1noc(C)c1CC(=O)N1CCCC(c2noc(C(C)C)n2)C1 (stereo not given) | -25.9
